LDHA inh: inhibitors of human lactate dehydrogenase A; purified LDHA, NADH/diaphorase-resazurin fluorescence; hits give low values; activity change, % (values are at about 110 or 230 µM); AID 1347041; 480,000 compounds, 0.15% hits; in the data active = activity change below about -30%; inconclusive = mostly about -25% to -30%
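Remaining NADH was detected by diaphorase (0.133 mg/mL) converting 37 µM resazurin to fluorescent resorufin, read at 0 and 20 minutes. The preceding 5-minute room-temperature reaction used 2 nM LDHA, 0.2 mM sodium pyruvate and 0.06 mM NADH at pH 7.4.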
RORgamma inh: ROR gamma (mouse) transcription inhibition | 310,000 compounds, 5.4% hits | Potency, µM (titrated, usually from 53.6 µM), actives largely listed as inhibitors | AID 2551 | Drosophila S2 Gal4-RORgamma UAS-luciferase reporter, 20 h; also: nearly all actives have a fitted effect of over 60% in size
Target sequence (P51450 whole entry, looked up, the tested form may be a part): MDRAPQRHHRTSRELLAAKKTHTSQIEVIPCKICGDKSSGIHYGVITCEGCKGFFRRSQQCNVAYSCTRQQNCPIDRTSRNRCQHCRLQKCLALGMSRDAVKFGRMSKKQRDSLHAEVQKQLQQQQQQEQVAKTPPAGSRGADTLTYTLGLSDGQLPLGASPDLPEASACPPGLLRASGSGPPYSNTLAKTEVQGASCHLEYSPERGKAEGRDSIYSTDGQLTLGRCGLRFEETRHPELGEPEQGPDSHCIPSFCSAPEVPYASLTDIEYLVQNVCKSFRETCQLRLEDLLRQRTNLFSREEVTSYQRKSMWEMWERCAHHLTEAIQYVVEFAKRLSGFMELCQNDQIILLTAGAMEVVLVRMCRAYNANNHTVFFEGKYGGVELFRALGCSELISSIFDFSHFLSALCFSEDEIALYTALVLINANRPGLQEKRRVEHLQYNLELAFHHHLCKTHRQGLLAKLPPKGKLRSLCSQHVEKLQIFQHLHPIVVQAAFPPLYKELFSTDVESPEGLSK
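In this cell-based reporter format, copper sulfate (700 uM final) drives Gal4–ROR gamma fusion expression from a metallothionein promoter in Drosophila Schneider cells; compounds preincubated 1 hr, reporter read after 20 hr at ambient temperature.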
DT40 TDP1 CPT: DT40-hTDP1 cell growth loss with CPT. AID 686979. chicken DT40 Tdp1-/-;hTDP1 cells + 20 nM CPT, ATP luminescence, 48 h. 420,000 compounds, 12% hits. Potency, µM (series often up to 46.2 µM), most hits filed as inhibitors; also: nearly all actives have a fitted effect of over 55% in size
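Chicken DT40 Tdp1-/- cells stably complemented with human TDP1 were seeded at 400 cells/well in medium containing 20 nM camptothecin, exposed to pin-transferred compounds, and grown at 37 °C for at least 48 hr. Viability was read as ATP luminescence.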
DT40 TDP1 no CPT: qHTS for Inhibitors of human tyrosyl-DNA phosphodiesterase 1 (TDP1): qHTS in cells in absence of CPT | 420,000 compounds, 15% hits | Potency, µM (top dose mostly 46.2 µM), most hits filed as inhibitors | DT40 Tdp1-/- hTDP1 cells, no CPT, ATP luminescence, 48 h; also: nearly all actives have a fitted effect of over 55% in size
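Readout: luminescence from CellTiter-Glo after 30 min in the dark at RT. Cells: DT40 Tdp1-/- with stable hTDP1, 400/well. Exposure: compounds alone, ≥48 hr, 37 °C.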
IL1B secr inh: inflammasome signaling inhibition, IL-1 beta readout; THP-1 LPS/ATP IL-1B secretion, AlphaLISA, 16 h; hits give low values; activity change, % at 57.5 µM; 360,000 compounds, 4.7% hits; AID 743279; in the data active = activity change below about -50%; inconclusive = mostly about -30% to -49%
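Secreted IL-1B measured by AlphaLISA bead assay after 16 h compound exposure of THP-1 cells; compounds (final up to 57.5 uM) added 1 h before LPS (250 ng/mL) and ATP (1.25 mM) stimulation; lower signal means less secretion.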
Gal4-VP16 FLuc: inhibits Gal4-VP16 luciferase reporter, ROR gamma counter-screen | Drosophila S2 Gal4-VP16 UAS-luciferase, luminescence, 20 h | Potency, µM (doses to about 53.6 µM), most hits filed as inhibitors | 310,000 compounds, 3.5% hits;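 also: Gal4-VP16 expression switched on by copper sulfate through the metallothionein promoter; nearly all actives have a fitted effect of over 50% in size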
Of the large screens only hits and unclear results are named; the others gave an inactive call. The list is not random: actives were taken first. Their share in the collection is about 18%. Unless noted, calls follow the shape of the dose curve; as a rule, active = well fitted curve in the direction sought with a large enough effect; inconclusive = small, poorly fitted or top-dose-only effect, or another doubt; inactive = no such curve, though single readings can be large; an effect the other way counts as inactive or inconclusive.

CCOC(=O)C1=C(c2cccc(Oc3ccccc3)c2)NC(=S)NC1C (stereo unspecified)	RORgamma inh inconclusive, DT40 TDP1 CPT inconclusive, DT40 TDP1 no CPT 23µM, Gal4-VP16 FLuc inconclusive
CCc1cccc(NC(=O)c2nc3ccccc3nc2N(CC)CC)c1	none (no result: RORgamma inh, DT40 TDP1 CPT, DT40 TDP1 no CPT, IL1B secr inh, Gal4-VP16 FLuc)
Clc1ccc(C2=Nn3c(Cn4nnc5ccccc54)nnc3SC2)cc1	RORgamma inh inconclusive, IL1B secr inh -53.1
Cc1c(CCOC(=O)CC23CC4CC(CC(C)(C4)C2)C3)sc[n+]1CC(=O)c1ccccc1	DT40 TDP1 CPT 16µM, DT40 TDP1 no CPT 16µM, IL1B secr inh -81
COc1ccc(-c2c[n+]3c4n2CCCCC4=C(c2ccccc2)C3)cc1	DT40 TDP1 CPT 3.26µM, DT40 TDP1 no CPT 5.17µM, IL1B secr inh inconclusive
Cc1ccccc1-c1noc(CSc2nc(C)c(C)n2C2CCCC2)n1	none (no result: RORgamma inh, DT40 TDP1 CPT, DT40 TDP1 no CPT, IL1B secr inh, Gal4-VP16 FLuc)
CC(C)(C)CC(C)(C)NCc1ccc(C(=O)O)cc1	none (no result: RORgamma inh, DT40 TDP1 CPT, DT40 TDP1 no CPT, IL1B secr inh, Gal4-VP16 FLuc)
CCOC(=O)C1=C(C)C(c2ccc(OC)cc2)NC(=S)N1 (stereo unspecified)	RORgamma inh inconclusive, DT40 TDP1 CPT 21µM, DT40 TDP1 no CPT 29µM
CCNC1CCC(Nc2ccnc3cc(Cl)ccc23)CC1 (stereo unspecified)	DT40 TDP1 CPT 18µM, DT40 TDP1 no CPT 9.2µM, IL1B secr inh -98 (no result: RORgamma inh, Gal4-VP16 FLuc)
CCN1CCN(c2ccc(S(=O)(=O)N3CCOCC3)cc2NC(=O)c2ccc(OCC(C)C)cc2)CC1	DT40 TDP1 CPT inconclusive, DT40 TDP1 no CPT inconclusive (no result: RORgamma inh, Gal4-VP16 FLuc)
COc1ccccc1NS(=O)(=O)c1cc(C(=O)NCc2ccco2)ccc1C	IL1B secr inh -63.3
C/C=C/C=C/C(=O)NCc1ccc(C(=O)NC)cc1	none (no result: RORgamma inh, DT40 TDP1 CPT, DT40 TDP1 no CPT, IL1B secr inh, Gal4-VP16 FLuc)
CCN1CCCC1CNC(=O)C1CCCC1 (stereo unspecified)	none (no result: RORgamma inh, DT40 TDP1 CPT, DT40 TDP1 no CPT, IL1B secr inh, Gal4-VP16 FLuc)
COc1ccc(C(c2nnnn2C2CCCC2)N2CCN(C(=O)c3ccco3)CC2)cc1OC (stereo unspecified)	none
CC(=O)c1ccc(NC(=O)CCc2nc3sc4c(c3c(=O)[nH]2)CCCC4)cc1	DT40 TDP1 CPT inconclusive, DT40 TDP1 no CPT inconclusive (no result: RORgamma inh, Gal4-VP16 FLuc)
O=C(CSc1nncn1-c1ccccc1)Nc1ccc(N2CCOCC2)cc1	DT40 TDP1 CPT 23µM, DT40 TDP1 no CPT 13µM
COc1cc2c(cc1OC)-c1n[nH]c(=S)n1C(C)(C)C2	RORgamma inh 7.9µM, Gal4-VP16 FLuc inconclusive
O=C(/C=C/c1ccc2ccccc2c1)c1ccc(F)cc1F	none (no result: RORgamma inh, DT40 TDP1 CPT, DT40 TDP1 no CPT, IL1B secr inh, Gal4-VP16 FLuc)
COCCNC(=O)c1sc2nc(-c3ccccc3)cn2c1C	none
O=C(Nc1nnc(COc2ccc(F)cc2)s1)c1cccs1	none
COc1ccc(N2CCN(C(=S)Nc3cc(C)ccc3C)CC2)cc1	RORgamma inh 2µM
Cc1noc2ncnc(N3CCCC(C(=O)NC(C)C)C3)c12 (stereo unspecified)	DT40 TDP1 no CPT inconclusive (no result: RORgamma inh, IL1B secr inh, Gal4-VP16 FLuc)
Cc1ccccc1-c1nc(CN2CCC(C(=O)NCc3ccco3)CC2)c(C)o1	DT40 TDP1 CPT inconclusive, DT40 TDP1 no CPT inconclusive, IL1B secr inh -67
COc1ccccc1NC(NC(=O)c1cccnc1)C(Cl)(Cl)Cl (stereo unspecified)	DT40 TDP1 CPT inconclusive
O=C(CSc1nc2ncc(Br)cc2[nH]1)c1cccc([N+](=O)[O-])c1	none
COc1ccc(OC)c(NC(=O)Cc2sc(C)nc2-c2cccs2)c1	none (no result: RORgamma inh, DT40 TDP1 CPT, DT40 TDP1 no CPT, IL1B secr inh, Gal4-VP16 FLuc)
Cc1ccc(N/N=C/c2ccc(C)s2)cc1	none (no result: RORgamma inh, DT40 TDP1 CPT, DT40 TDP1 no CPT, IL1B secr inh, Gal4-VP16 FLuc)
COCCNC(=O)C1CCCN(C(=O)c2ccc3c(c2)C(C)(C)CCC3(C)C)CC1 (stereo unspecified)	DT40 TDP1 CPT 13µM, DT40 TDP1 no CPT inconclusive (no result: RORgamma inh, Gal4-VP16 FLuc)
CCOC(=O)Cn1nc(/C=C/c2ccc(C)cc2)ccc1=O	DT40 TDP1 CPT inconclusive, DT40 TDP1 no CPT 23.1µM
O=C(Cn1c(=O)c2sccc2n(Cc2ccc([N+](=O)[O-])cc2)c1=O)NCCc1ccccc1	RORgamma inh inconclusive, DT40 TDP1 CPT inconclusive, DT40 TDP1 no CPT 13µM
CCOC(=O)c1cnc(SCC(=O)Nc2cccc(Cl)c2C)nc1N	none (no result: RORgamma inh, DT40 TDP1 CPT, DT40 TDP1 no CPT, IL1B secr inh, Gal4-VP16 FLuc)
Cc1ccc(CSCC(=O)Nc2cc(S(=O)(=O)N3CCOCC3)ccc2OC(C)C)cc1	DT40 TDP1 CPT inconclusive, DT40 TDP1 no CPT 23µM (no result: RORgamma inh, Gal4-VP16 FLuc)
CS(=O)(=O)c1ccc(-c2sc3ccccc3c2C#CCCO)cc1	DT40 TDP1 CPT 16.4µM, DT40 TDP1 no CPT inconclusive (no result: RORgamma inh, Gal4-VP16 FLuc)
CCc1cc(CC)c2c(=O)c3ccccc3sc2c1	none (no result: RORgamma inh, DT40 TDP1 CPT, DT40 TDP1 no CPT, IL1B secr inh, Gal4-VP16 FLuc)
CCn1c(SCC(N)=O)nc2cc(S(=O)(=O)N3CCOCC3)ccc21	none
N#Cc1nc(C2CC2)oc1N1CCN(Cc2ccccc2Cl)CC1	none (no result: RORgamma inh, DT40 TDP1 CPT, DT40 TDP1 no CPT, IL1B secr inh, Gal4-VP16 FLuc)
CC1CCCN(CCC(=O)c2ccccc2)C1 (stereo unspecified)	DT40 TDP1 CPT 4.6µM, DT40 TDP1 no CPT 10µM (no result: RORgamma inh, Gal4-VP16 FLuc)
COc1ccccc1CNc1cc(-c2c(C)noc2C)ncn1	none (no result: LDHA inh, IL1B secr inh)

From PubChem BioAssay
